In PubChem BioAssay (Tox21):
Inconclusive results are not listed. Activity calls are given as the source filed them. Unless noted, the call rests on the fitted dose curve.

How the values were obtained:
[1] = Nuclear factor erythroid 2-related factor 2/antioxidant responsive element (Nrf2/ARE) small molecule agonists: qHTS cell viability counter screen in human keratinocytes (AID 1919968; active means well fitted curve in the direction sought with a large enough effect in the repeat runs; an effect the other way counts as inactive or inconclusive; further: nearly all actives have a fitted effect of over 55% in size; further: potency means the concentration at half of the fitted maximal effect)
Outline: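 After a 5 h attachment period, ARE-reporter keratinocytes were dosed with compounds in DMSO and then cultured 23 h at 37 C. Cell viability came from CellTiter-Fluor signal read after a further 1 h.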

[2] = Nuclear factor erythroid 2-related factor 2/antioxidant responsive element (Nrf2/ARE) small molecule agonists: luciferase reporter gene qHTS assay in human keratinocytes (AID 1919969); further: nearly all actives have a fitted effect of over 35% in size; further: potency means the concentration at half of the fitted maximal effect
[3] = molecular target: Gonadotropin-releasing hormone receptor (Homo sapiens) (UniProt P30968); assay: Human gonadotropin-releasing hormone receptor (GnRHR) small molecule agonists, calcium flux assay in GnRHR-HEK293 cells (AID 1920063); further: nearly all actives have a fitted effect of over 35% in size; further: potency means the concentration at half of the fitted maximal effect
Chain of Gonadotropin-releasing hormone receptor (Homo sapiens) (P30968 whole entry, looked up): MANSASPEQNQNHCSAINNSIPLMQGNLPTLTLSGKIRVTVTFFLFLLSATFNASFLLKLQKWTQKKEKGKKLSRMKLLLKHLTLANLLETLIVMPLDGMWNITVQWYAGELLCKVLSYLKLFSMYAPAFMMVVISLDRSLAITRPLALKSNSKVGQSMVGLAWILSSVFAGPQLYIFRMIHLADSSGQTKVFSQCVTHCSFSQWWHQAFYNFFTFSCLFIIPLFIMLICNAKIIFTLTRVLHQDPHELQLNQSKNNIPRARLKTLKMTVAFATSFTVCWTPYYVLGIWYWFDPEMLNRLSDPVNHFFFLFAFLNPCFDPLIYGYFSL
Outline: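 We seeded human GnRHR-expressing HEK293 cells for 18 hours, loaded them with calcium dye for an hour at 37 C, added test compounds, and recorded fluorescence intensity kinetically for three minutes.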

[4] = molecular target: KiSS-1 receptor (Homo sapiens) (UniProt Q969F8); assay: Human kisspeptin (KISS1R) small molecule agonists, calcium flux assay in KISS1R-HEK293 cells (AID 1920064; active means well fitted curve in the direction sought with a large enough effect in the repeat runs; an effect the other way counts as inactive or inconclusive; further: on the % scale 0 is the no-effect control and ±100 the full control effect)
Chain of KiSS-1 receptor (Homo sapiens) (Q969F8 whole entry, looked up): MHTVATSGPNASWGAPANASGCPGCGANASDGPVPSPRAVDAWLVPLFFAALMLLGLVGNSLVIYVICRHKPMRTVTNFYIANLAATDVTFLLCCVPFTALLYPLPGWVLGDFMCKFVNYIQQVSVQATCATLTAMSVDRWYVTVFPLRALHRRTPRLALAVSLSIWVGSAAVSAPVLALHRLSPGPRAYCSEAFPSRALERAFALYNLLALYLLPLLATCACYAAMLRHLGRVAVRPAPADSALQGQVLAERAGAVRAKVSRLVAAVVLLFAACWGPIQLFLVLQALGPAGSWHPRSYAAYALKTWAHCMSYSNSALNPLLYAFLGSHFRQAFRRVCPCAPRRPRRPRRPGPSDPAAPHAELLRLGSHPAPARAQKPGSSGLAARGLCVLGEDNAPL
Outline: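 Kinetic calcium assay, 1 s sampling over 3 min at Ex/Em 480/540, in HEK293 cells engineered with human KISS1R; compounds delivered in DMSO after 1 h dye loading.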

[5] = p53 small molecule agonists, cell-based qHTS assay with human liver microsomes: qHTS cell viability counter screen (AID 1963579); further: on the % scale 0 is the no-effect control and ±100 the full control effect; nearly all actives have a fitted effect of over 45% in size
Outline: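 Viability of p53RE-bla cells is measured as CellTiter-Glo luminescence following a 16 h, 37 C incubation with compound, liver microsomes from human donors and NADPH.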

[6] = p53 small molecule agonists, cell-based qHTS assay with rat liver microsomes: qHTS cell viability counter screen (AID 1963580); further: on the % scale 0 is the no-effect control and ±100 the full control effect; nearly all actives have a fitted effect of over 45% in size
Outline: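 p53RE-bla HCT-116 cells (4,000/well) rested 5 h at 37 C, then given Tox21 compounds in DMSO with rat liver microsomes (0.5 mg/mL final) plus NADPH (0.5 mg/mL final) for 16 h at 37 C. Viability read by CellTiter-Glo luminescence after 30 min at room temperature.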

[7] = p53 small molecule agonists, cell-based qHTS assay: qHTS cell viability counter screen (AID 1963581); further: on the % scale 0 is the no-effect control and ±100 the full control effect; nearly all actives have a fitted effect of over 45% in size
Outline: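 Following 5 h attachment, HCT-116 p53RE-bla cells took up compound for 16 h at 37 C; the reporter was read with B/G FRET substrate (2 h RT), and viability then via CellTiter-Glo ATP luminescence.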

[8] = cAMP Responsive Elements (CRE) small molecule agonists, cell-based qHTS assay (AID 1963590); further: on the % scale 0 is the no-effect control and ±100 the full control effect
Outline: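 A CRE-responsive beta-lactamase reporter in HEK 293T cells was used. Treatment ran 3 h at 37 C; detection used LiveBLAzer B/G FRET substrate for 2 h at room temperature.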

[9] = molecular target: Beta-2 adrenergic receptor (Homo sapiens) (UniProt P07550); assay: Adrenergic beta2 receptor (ADRB2) small molecule antagonists, cell-based qHTS assay (AID 1963592); further: nearly all actives have a fitted effect of over 50% in size; further: potency means the concentration at half of the fitted maximal effect
Chain of Beta-2 adrenergic receptor (Homo sapiens) (P07550 whole entry, looked up): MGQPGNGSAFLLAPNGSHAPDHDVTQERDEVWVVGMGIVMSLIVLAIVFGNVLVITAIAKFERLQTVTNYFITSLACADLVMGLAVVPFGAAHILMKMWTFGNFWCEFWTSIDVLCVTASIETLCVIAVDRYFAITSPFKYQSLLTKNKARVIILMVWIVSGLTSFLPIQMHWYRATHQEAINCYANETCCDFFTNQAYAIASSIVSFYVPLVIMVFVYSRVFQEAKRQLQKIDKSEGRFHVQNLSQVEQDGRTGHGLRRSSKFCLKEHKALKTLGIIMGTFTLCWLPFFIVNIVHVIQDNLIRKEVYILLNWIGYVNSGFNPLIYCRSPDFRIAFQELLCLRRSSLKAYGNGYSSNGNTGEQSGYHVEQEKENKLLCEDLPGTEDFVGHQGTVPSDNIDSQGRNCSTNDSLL
Outline: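 Cells (CHO, stable ADRB2 overexpression) incubated 18-20hr at 37C; compounds added from DMSO; agonist mix (1nM isoproterenol, 100uM IBMX, 25uM Ro-20-1724) added; 0.5hr RT; d2-cAMP and anti-cAMP-cryptate added; 1hr RT; 665/615 nm read.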

[10] = molecular target: Beta-2 adrenergic receptor (Homo sapiens) (UniProt P07550); assay: Adrenergic beta2 receptor (ADRB2) small molecule agonists, cell-based qHTS assay (AID 1963593);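 further: CHO cells stably overexpressing human ADRB2; on the % scale 0 is the no-effect control and ±100 the full control effect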
Outline: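 CHO cells stably over-expressing ADRB2 were plated overnight at 37C, then dosed with compounds plus a stimulation mix containing 100uM IBMX and 25uM Ro-20-1724 for 0.5hr at room temperature. cAMP was measured by HTRF competition, 1hr.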

[11] = molecular target: D(2) dopamine receptor (Homo sapiens) (UniProt P14416); assay: Dopamine D2 receptor (DRD2) small molecule agonists, cell-based qHTS assay (AID 1963594); further: on the % scale 0 is the no-effect control and ±100 the full control effect; nearly all actives have a fitted effect of over 35% in size
Chain of D(2) dopamine receptor (Homo sapiens) (P14416 whole entry, looked up): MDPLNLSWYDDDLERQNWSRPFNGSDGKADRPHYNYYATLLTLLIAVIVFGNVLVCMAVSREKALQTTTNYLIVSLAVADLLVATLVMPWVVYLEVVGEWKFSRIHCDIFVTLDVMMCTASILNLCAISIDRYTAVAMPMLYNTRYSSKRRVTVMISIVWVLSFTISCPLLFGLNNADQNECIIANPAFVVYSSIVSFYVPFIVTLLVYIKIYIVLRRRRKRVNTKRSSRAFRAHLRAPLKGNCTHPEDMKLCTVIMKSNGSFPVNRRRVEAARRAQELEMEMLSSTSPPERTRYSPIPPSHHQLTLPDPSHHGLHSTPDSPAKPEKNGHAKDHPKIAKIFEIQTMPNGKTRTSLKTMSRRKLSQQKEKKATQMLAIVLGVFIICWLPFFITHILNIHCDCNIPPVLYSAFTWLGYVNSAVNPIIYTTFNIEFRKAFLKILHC
Outline: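 HEK293 cells stably expressing DRD2 were cultured 24 h at 37 C, then given Ro20-1724 (0.1 mM final) and compounds for 10 min at room temperature. NKH477 (200nM) was then added for 30 min. cAMP was read by HTRF.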

[12] = molecular target: D(2) dopamine receptor (Homo sapiens) (UniProt P14416); assay: Dopamine D2 receptor (DRD2) small molecule antagonists, cell-based qHTS assay (AID 1963595; active means well fitted inhibition curve with a large enough effect in the signal ratio in the repeat runs, with a control signal flat; the % refers to the signal ratio; further: on the % scale 0 is the no-effect control and ±100 the full control effect)
Outline: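 DRD2-HEK293; 0.1 mM Ro20-1724; cpd 10 min RT; NKH477 200 nM + quinpirole 12 nM, 30 min RT; HTRF cAMP (cAMP-d2/anti-cAMP cryptate), 665/620 nm ratio after 1 h.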

[13] = G protein-coupled receptor (GPCR) small molecule agonists, calcium flux assay: HEK293 wild type cell line counter screen (AID 1920065); further: potency means the concentration at half of the fitted maximal effect
Outline: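 Calcium-sensitive dye, loaded 1 h at 37 C into cells cultured 18 h, reports compound-evoked calcium release as fluorescence (Ex/Em 480/540), measured over 3 min. Agonist mode; 15-point titrations, triplicate.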

[14] = p53 small molecule agonists, cell-based qHTS assay with rat liver microsomes (AID 1963578); further: on the % scale 0 is the no-effect control and ±100 the full control effect
Outline: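 Quantitative HTS of the Tox21 10K library: p53RE-bla cells, rat liver microsomes plus NADPH at 0.5 mg/mL final each, 16 h at 37 C, beta-lactamase fluorescence detection.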

[15] = molecular target: 5-hydroxytryptamine receptor 2A (Homo sapiens) (UniProt P28223); assay: 5-hydroxytryptamine receptor 2A (HTR2A) small molecule antagonists, cell-based qHTS assay (AID 1963586); further: nearly all actives have a fitted effect of over 45% in size; further: potency means the concentration at half of the fitted maximal effect
Chain of 5-hydroxytryptamine receptor 2A (Homo sapiens) (P28223 whole entry, looked up): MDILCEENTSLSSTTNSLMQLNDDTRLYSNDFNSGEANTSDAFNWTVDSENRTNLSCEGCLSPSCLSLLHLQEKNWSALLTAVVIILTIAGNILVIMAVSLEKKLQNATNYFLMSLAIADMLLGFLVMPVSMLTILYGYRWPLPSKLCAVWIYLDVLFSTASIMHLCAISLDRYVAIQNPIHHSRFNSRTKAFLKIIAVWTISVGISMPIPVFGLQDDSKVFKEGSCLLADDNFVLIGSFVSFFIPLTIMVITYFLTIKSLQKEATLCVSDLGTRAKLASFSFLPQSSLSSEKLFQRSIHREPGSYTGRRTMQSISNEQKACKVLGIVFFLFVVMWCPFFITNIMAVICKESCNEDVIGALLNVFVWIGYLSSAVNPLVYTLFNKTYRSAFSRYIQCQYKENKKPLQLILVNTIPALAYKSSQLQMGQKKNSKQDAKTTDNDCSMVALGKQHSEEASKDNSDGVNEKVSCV
Outline: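 Antagonist-mode intracellular calcium assay: DOI (4 nM) added after 5 min compound pre-incubation at room temperature to dye-loaded HTR2A-CHO cells. Fluorescence followed for 3 min, sampled every second.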

[16] = molecular target: 5-hydroxytryptamine receptor 2A (Homo sapiens) (UniProt P28223); assay: 5-hydroxytryptamine receptor 2A (HTR2A) small molecule agonists, cell-based qHTS assay (AID 1963587); further: nearly all actives have a fitted effect of over 30% in size; further: potency means the concentration at half of the fitted maximal effect
Outline: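 HTR2A-CHO cells, plated 18 h at 37 C/5% CO2, dye-loaded 1 h at 37 C; compounds in DMSO added by pin tool (agonist mode). Intracellular calcium flux read as kinetic fluorescence on FDSS over 2 min at 1 s intervals.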

[17] = molecular target: Muscarinic acetylcholine receptor M1 (Homo sapiens) (UniProt P11229); assay: Cholinergic receptor muscarinic 1 (CHRM1) small molecule antagonists, cell-based qHTS assay (AID 1963588); further: nearly all actives have a fitted effect of over 40% in size; further: potency means the concentration at half of the fitted maximal effect
Chain of Muscarinic acetylcholine receptor M1 (Homo sapiens) (P11229 whole entry, looked up): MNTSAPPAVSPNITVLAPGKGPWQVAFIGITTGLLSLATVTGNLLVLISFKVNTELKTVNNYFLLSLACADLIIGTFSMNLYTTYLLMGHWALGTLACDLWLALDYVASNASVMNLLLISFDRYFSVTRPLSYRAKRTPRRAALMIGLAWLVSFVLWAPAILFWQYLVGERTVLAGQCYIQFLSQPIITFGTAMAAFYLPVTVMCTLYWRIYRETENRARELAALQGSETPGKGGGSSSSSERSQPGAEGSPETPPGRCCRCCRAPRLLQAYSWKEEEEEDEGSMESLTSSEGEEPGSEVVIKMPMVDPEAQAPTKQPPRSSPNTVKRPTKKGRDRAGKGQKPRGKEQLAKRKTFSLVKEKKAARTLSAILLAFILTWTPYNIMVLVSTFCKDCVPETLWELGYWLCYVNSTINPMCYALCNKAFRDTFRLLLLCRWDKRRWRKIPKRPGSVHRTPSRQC
Outline: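 CHRM1-CHO calcium-flux assay, antagonist mode. Cells were seeded 18 h, dye-loaded 1 h at 37 C and given compound for 5 min at RT, then acetylcholine was added at 50nM. FDSS fluorescence was read 3 min; 15 concentrations, three runs.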

[18] = molecular target: Muscarinic acetylcholine receptor M1 (Homo sapiens) (UniProt P11229); assay: Cholinergic receptor muscarinic 1 (CHRM1) small molecule agonists, cell-based qHTS assay (AID 1963589); further: nearly all actives have a fitted effect of over 35% in size; further: potency means the concentration at half of the fitted maximal effect
Outline: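 Measures agonist-induced intracellular calcium rise. Stable human CHRM1 CHO line, 1 h dye load at 37 C, compounds from DMSO, kinetic fluorescence read.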

[19] = cAMP Responsive Elements (CRE) small molecule antagonists, cell-based qHTS assay (AID 1963591; active means well fitted inhibition curve with a large enough effect in the signal ratio in the repeat runs, not every such curve was filed as active; the % refers to the signal ratio; further: on the % scale 0 is the no-effect control and ±100 the full control effect)
Outline: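 HEK293T cells carrying a CRE-driven beta-lactamase reporter receive compound and NKH477 (0.25 uM final) for 3 h. Fluorescence from LiveBLAzer B/G FRET substrate is read after 2 h at room temperature.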

CC1CN(c2cc3c(cc2F)c(=O)c(C(=O)O)cn3-c2ccc(F)cc2F)CCN1 (stereo not given)
inactive: activity change, negative = cytotoxicity [1] 6.63% [at 8.39 µM] | activity, positive = activation [2] 4.55% [at 8.39 µM] | activity change [3] -0.555% [at 5.22 µM, hits give high values] | activation [4] 3.09% [at 6.97 µM] | activity change, negative = cytotoxicity [5] 1.1% [at 5.99 µM] | activity change, negative = cytotoxicity [6] -0.821% [at 5.99 µM] | activity change, negative = cytotoxicity [7] 22.9% [at 5.99 µM] | activation [8] -2.24% [at 8.39 µM] | activity change, negative = inhibition [9] 4.5% [at 8.39 µM] | activation [10] 1.31% [at 8.39 µM] | activation [11] -7.78% [at 8.39 µM] | activity change, negative = inhibition [12] -0.708% [at 8.38 µM]

CC(C)(C)c1cc(O)c(C(C)(C)C)cc1O
inactive: Potency [1] | Potency [14] | Potency [5] | Potency [6] | Potency [7] | Potency [8] | Potency [19] | Potency [10] | Potency [11] | Potency [12]
active: Potency [2] 15.4 µM | Potency [3] 5.49 µM | Potency [13] 34.7 µM | Potency [15] 14.9 µM | Potency [16] 1.1 µM | Potency [17] 18.8 µM | Potency [18] 11 µM

Clc1ccc(C(Cn2ccnc2)OCc2ccsc2Cl)c(Cl)c1 (stereo not given)
active: Potency [1] 8.41 µM | Potency [2] 10.6 µM | Potency [9] 29.8 µM
inactive: Potency [3] | Potency [4] | Potency [6] | Potency [7] | Potency [15] | Potency [16] | Potency [18] | Potency [8] | Potency [11] | Potency [12]

O=Cc1cc(O)ccc1Br
inactive: Potency [1] | Potency [3] | Potency [4] | Potency [6] | Potency [7] | Potency [15] | Potency [17] | Potency [18] | Potency [8] | Potency [19] | Potency [9] | Potency [10] | Potency [11] | Potency [12]
active: Potency [2] 49.2 µM

COc1cc(C(C)C)c2c(c1)S(=O)(=O)N(COc1cc(=O)n3cccc(OCCN4CCCCC4)c3n1)C2=O
inactive: activity change, negative = cytotoxicity [1] -10.3% [at 19 µM] | activity change [3] -0.424% [at 11.8 µM, hits give high values] | activation [4] -3.13% [at 15.8 µM] | activity change, negative = cytotoxicity [6] -0.988% [at 13.5 µM] | activity change, negative = cytotoxicity [7] -1.9% [at 13.5 µM] | activity, negative = inhibition [15] 4.6% [at 12.7 µM] | activation [16] -1.78% [at 15.9 µM] | activity, negative = inhibition [17] -3.39% [at 12.6 µM] | activation [18] -0.958% [at 15.8 µM] | activity change, negative = inhibition [9] 1.57% [at 19 µM] | activation [11] -15.5% [at 19 µM]
active: Potency [2] 2.91 µM

CC(C)CCOCc1ccccc1
inactive: Potency [1] | Potency [2] | Potency [3] | Potency [4] | Potency [5] | Potency [6] | Potency [7] | Potency [15] | Potency [16] | Potency [17] | Potency [8] | Potency [19] | Potency [9] | Potency [10] | Potency [11] | Potency [12]

COc1ccc(COC=O)cc1
inactive: Potency [1] | Potency [2] | Potency [3] | Potency [4] | Potency [5] | Potency [6] | Potency [7] | Potency [15] | Potency [16] | Potency [17] | Potency [18] | Potency [8] | Potency [19] | Potency [11] | Potency [12]
